According to PubChem BioAssay AID463173 (ICCB-Longwood Screening Facility, Harvard Medical School, 2010):
The campaign covered roughly 52,000 compounds. About 4,300 (8.3%) were called active. Rule as the data show it: active = survival mostly below about 52% (no sharp cut-off); inactive = mostly above about 56%. Only a selection was taken, and actives are over-represented in it overall.

Tested on: DeltatarO mutant
Assay: S. aureus survival, RN4220 and DeltatarO strains – OD600, teichoic acid synthesis inhibitors, primary screen (AID 463173)
Conditions: S. aureus RN4220 wild type/DeltatarO growth, OD600, 18 h, hits give low values, screened at 18.75 µg/mL (by protocol)

Structure (SMILES)	survival
COc1ccc(CN2CCN(Cc3cc(=O)oc4cc(C)ccc34)CC2)c(OC)c1OC	101% (inactive)
Cc1cccc(NC(=O)c2c(Br)sc3c2CCCC3)c1	3% (active)
O=C(C1CCN(S(=O)(=O)c2ccc(Br)s2)CC1)N1CCN(c2ccc(F)cc2)CC1	87% (inactive)
COc1ccc(OC)c(S(=O)(=O)N2CCC(C(=O)NCCC3=CCCCC3)CC2)c1	92% (inactive)
Cc1cccc(N(CC(=O)NCc2ccccc2)S(C)(=O)=O)c1C	70% (inactive)
CCOC(=O)c1c(NC(=O)CSc2cn(CCNC(=O)c3c(F)cccc3F)c3ccccc23)sc2c1CCC2	93% (inactive)
Cc1cc(Nc2ccccc2Cl)n2nc(-c3ccco3)nc2n1	88% (inactive)
CCOc1ccc(-c2nonc2NC(=O)c2oc3cc(C)c(C)cc3c2C)cc1OCC	43% (active)
O=C(c1cc2nc(-c3ccccc3)cc(C(F)(F)F)n2n1)N1CCCC1	78% (inactive)
CCOC(=O)c1c(C)[nH]c(C)c1S(=O)(=O)N(C)CC(=O)Nc1ccc(C)cc1C	95% (inactive)
Cc1cccc(NS(=O)(=O)c2nnc(NC(=O)c3cccc(C)c3)s2)c1	61% (inactive)
CCCCOC(=O)c1ccc(NC(=O)Cc2coc3c(C)c(C)ccc23)cc1	79% (inactive)
COc1ccc(S(=O)(=O)N2CCCN(CC(=O)Nc3ccc(OC)cc3OC)CC2)cc1	72% (inactive)
CC(C)(C)C(=O)Nc1ccc(Cl)c(-c2nc3ccccc3[nH]2)c1	44% (inactive)
Oc1c(C(c2ccccc2F)N2CCOCC2)sc2nc(-c3ccco3)nn12 (centres undefined)	80% (inactive)
O=C(Cn1c2[n+](c3ccccc31)CC(O)CS2)N1CCCCC1 (centres undefined)	72% (inactive)
O=C(CSc1nc2c([nH]c3ccccc32)c(=O)n1-c1cccc(C(F)(F)F)c1)N1CCCC1	71% (inactive)
CCCCCSc1nc2sc3c(c2c(=O)n1-c1ccccc1)CCN(C(C)=O)C3	77% (inactive)
COc1ccc(NC(=O)CCCn2c(=O)c3cccn3c3ccccc32)c(OC)c1	57% (active)
COc1ccc(CNC(=O)c2cc3c(-c4ccccc4F)nn(C)c3s2)cc1	61% (inactive)

Structure (SMILES)	survival
O=C(Nc1ccccc1C(F)(F)F)C1CCN(S(=O)(=O)Cc2ccccc2)CC1	75% (inactive)
COc1ccc(OCC(=O)Nc2cccc(-c3nc4ccccc4s3)c2C)cc1	106% (inactive)
Cc1cc(N2CCCCC2)nc2ccc(NC(=O)CCC(=O)N3CCN(c4ccccc4)CC3)cc12	62% (inactive)
O=C(CN1CCC(N2CCCCC2)CC1)Nc1ccc2c(c1)OCCO2	96% (inactive)
CCc1ccccc1NC(=O)Cn1c(=O)n(Cc2ccccc2)c(=O)c2c(C)c(C(=O)N(C)C)sc21	67% (inactive)
COc1ccc(N(CC(=O)NCc2ccc(F)cc2)S(=O)(=O)c2c(C)n[nH]c2C)cc1	79% (inactive)
COC(=O)CN1C(=O)C(C)(C)c2cc(S(=O)(=O)Nc3ccc(C(C)C)cc3)ccc21	79% (inactive)
Cc1ccc(C)c(N2CCN(C(=O)C3CCN(C(=O)c4cc5sccc5n4C)CC3)CC2)c1	54% (inactive)
COc1ccc(N2CCN(c3cc(C)nc4nc(-c5ccc(C)cc5)nn34)CC2)cc1	53% (inactive)
COC(=O)c1cc2occc2n1Cc1ccc(F)cc1Cl	30% (active)
CCC(C)S(=O)(=O)c1oc(-c2ccc(F)cc2)nc1S(=O)(=O)c1ccc(F)cc1 (centres undefined)	41% (active)
O=C(Nc1cccc(OC(=O)c2ccco2)c1)c1ccccc1	58% (inactive)
COc1cccc(/C=C(\C#N)c2nc3ccc(C)cc3[nH]2)c1	46% (inactive)
CCc1ccc(OCC(=O)N(Cc2ccc(Cl)cc2)C2CCS(=O)(=O)C2)cc1 (centres undefined)	57% (active)
COc1ccc(NC(=O)c2sc3nc[nH]c(=O)c3c2C)cc1	75% (inactive)
O=S(=O)(c1ccc(Br)cc1)c1nc(-c2ccco2)oc1SCc1ccccc1Cl	149% (inactive)
Cc1cccc(C(=O)Nc2cccc(OCc3cc(=O)n4cccc(C)c4n3)c2)c1	92% (inactive)
CCCC12CN3CC(CCC)(CN(C1)C3c1c(C)[nH]c(=O)[nH]c1=O)C2=O (centres undefined)	109% (inactive)
CCc1ccccc1Nc1sc(C(=O)c2ccccc2)c(N)c1S(=O)(=O)c1ccccc1	119% (inactive)
COCCNC(=O)CCn1nc(-c2ccc(Cl)cc2)c2ccccc2c1=O	77% (inactive)

Structure (SMILES)	survival
CCc1ccccc1NC(=O)c1c(NC(=O)c2ccccc2)sc2c1CCCC2	42% (active)
COc1ccc(C2C(C(=O)Nc3ccccc3)=C(C)Nc3nc(SCC(=O)c4ccc(C)cc4)nn32)cc1 (centres undefined)	71% (inactive)
Cc1ccc(-c2nnc(Nc3cccc(O)c3)c3ccccc23)cc1S(=O)(=O)N1CCN(C)CC1	97% (inactive)
CC(C)(C)c1ccccc1NC(=O)CSc1nc(-c2cccs2)cc(C(F)(F)F)n1	23% (active)
COc1cccc(CNC(=O)CCS(=O)(=O)c2ccc3c(c2)CC(C)N3C(=O)C2CC2)c1 (centres undefined)	20% (active)
Cc1cc(C)c(/C=C/c2onc(C)c2S(=O)(=O)N2CCC(C(=O)NCCc3ccccc3)CC2)c(C)c1	94% (inactive)
O=C(O)c1c2c(nc3ccc(S(=O)(=O)N4CCC(C(=O)NCc5ccc(Cl)cc5)CC4)cc13)CCCC2	90% (inactive)
Cc1ccc(NC(=O)Nc2nc3c(s2)CCCCCC3)cc1C	69% (inactive)
CCOc1ccc(N(Cc2ccccc2)C(=O)c2nc(SCC)ncc2Cl)cc1	106% (inactive)
CCOc1ccc(NC(=O)CSc2ccc3ccccc3n2)cc1	67% (inactive)
Cc1ccc(NC(=O)c2nc(S(=O)(=O)Cc3ccc(F)cc3)ncc2Cl)cc1C	84% (inactive)
COc1ccccc1CNC(=O)CCn1cnc2ccccc2c1=O	-5% (active)
O=C(CN1N=C(c2ccc(Cl)cc2)CCC1=O)NCCc1ccc(Cl)cc1	94% (inactive)
Cc1ccc(Cl)cc1N1CCN(C(=O)CCn2c(=O)c3cccn3c3cccnc32)CC1	39% (active)
Cc1ccc(-c2cc3c(n2-c2ccc(F)cc2)CC(C)(C)CC3=O)cc1	98% (inactive)
Cn1c(=O)n(C)c2cc(N3CCOCC3)c(NS(=O)(=O)c3ccc(C(C)(C)C)cc3)cc21	81% (inactive)
COc1ccc2cc(CNc3ccc(OC)c(OC)c3)c(=O)n(CC(=O)Nc3ccc(C)cc3)c2c1	74% (inactive)
CCOC(=O)c1c(C)oc2ncnc(Nc3ccc(OCC)cc3)c12	89% (inactive)
CCn1cc2nc(SCC(=O)Nc3ccc(C)cc3)n(Cc3ccc(C)cc3)c(=O)c2n1	69% (inactive)
